Test results from PubChem BioAssay (EPA / NIEHS).
Active and inactive are the calls of the source. Rule for the calls: active = hit-call score of the fitted dose curve at least 0.9, where 1 is the maximum; inactive = score below 0.9.

Tests used:
[1] = target: CCAAT/enhancer-binding protein beta (Homo sapiens) (UniProt P17676); assay: ATG_C_EBP_CIS: Attagene CIS-FACTORIAL HepG2 Assay for human CCAAT/Enhancer Binding Protein (C/EBP) beta (AID 2282927); details: HepG2 Attagene cis-factorial transcription factor reporter; actives raise or lower the signal
CCAAT/enhancer-binding protein beta (Homo sapiens), sequence (P17676 whole entry, looked up): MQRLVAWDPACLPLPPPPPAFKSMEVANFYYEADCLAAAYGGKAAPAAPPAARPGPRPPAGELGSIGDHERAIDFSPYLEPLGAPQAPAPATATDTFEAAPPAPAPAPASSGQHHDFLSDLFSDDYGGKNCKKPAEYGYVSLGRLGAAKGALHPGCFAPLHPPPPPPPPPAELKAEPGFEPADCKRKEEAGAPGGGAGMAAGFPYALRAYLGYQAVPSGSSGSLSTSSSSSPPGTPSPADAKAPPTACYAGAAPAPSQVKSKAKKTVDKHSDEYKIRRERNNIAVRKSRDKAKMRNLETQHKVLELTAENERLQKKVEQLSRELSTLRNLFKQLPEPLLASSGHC
Summary of the method: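 Endogenous transcription factor activity in human liver HepG2 cells is inferred from induction of a CEBPB-linked reporter mRNA. Exposure lasts 24 h; activity is fitted in both directions relative to DMSO.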

[2] = ATG_CMV_CIS: Attagene CIS-FACTORIAL HepG2 Assay for human CMV (Internal Marker) (AID 2282928); details: HepG2 CMV promoter reporter, transcription factor profiling; actives raise or lower the signal;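 note: endpoint acts as a background internal control marker rather than a target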
Summary of the method: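 CMV internal-marker background readout in transiently transfected HepG2 cells bearing cis-regulated reporter units. Reporter mRNA is measured 24 h after dosing by RT-PCR and capillary electrophoresis, with bidirectional fitting against DMSO.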

[3] = ATG_DR4_LXR_CIS: Attagene CIS-FACTORIAL HepG2 Assay for human Liver X Receptor (LXR), DR4 submotif (AID 2282929); details: HepG2 Attagene DR4 cis-reporter, mRNA transcription; actives raise or lower the signal
Summary of the method: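 Measures endogenous transcription factor activity via a DR4-driven reporter transcript in human HepG2 cells. Compounds incubated 24 h; mRNA quantified by RT-PCR and capillary electrophoresis, analysed as gain or loss of signal versus DMSO.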

[4] = ATG_AP_1_CIS: Attagene CIS-FACTORIAL HepG2 Assay for human Activator Protein 1 (AP-1) (AID 2282931); details: HepG2 Attagene cis-factorial AP-1 reporter mRNA; actives raise or lower the signal
Summary of the method: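 Bidirectional concentration-response fitting against DMSO controls. Underlying signal: reporter mRNA from cis-promoter constructs in transiently transfected HepG2, measured after 24 h by RT-PCR and capillary electrophoresis.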

[5] = ATG_AP_2_CIS: Attagene CIS-FACTORIAL HepG2 Assay for human Activator Protein 2 (AP-2) (AID 2282932); details: HepG2 AP-2 cis-reporter, Attagene transcription factor profiling; actives raise or lower the signal
Summary of the method: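 Step one: transient transfection of HepG2 with reporter transcription units. Step two: 24 h chemical exposure. Step three: RNA extraction, RT-PCR, labelled fragment analysis by capillary electrophoresis; DMSO serves as baseline.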

[6] = ATG_BRE_CIS: Attagene CIS-FACTORIAL HepG2 Assay for human Bone Morphogenetic Protein (BMP) Response Element (BRE) (AID 2282933); details: HepG2 BMP response element reporter, Attagene transcription factor profiling; actives raise or lower the signal
Summary of the method: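 Endogenous transcription factor activity at a BMP response element was monitored in transfected HepG2 cells 24 h after dosing. Fluorescent RT-PCR products were resolved by capillary electrophoresis, and activity was fitted in both directions versus DMSO.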

[7] = target: Transcription factor E2F1 (Homo sapiens) (UniProt Q01094); assay: ATG_E2F_CIS: Attagene CIS-FACTORIAL HepG2 Assay for human E2F Transcription Factor 1 (AID 2282935); details: HepG2 Attagene cis-reporter, E2F reporter RNA transcripts; actives raise or lower the signal
Transcription factor E2F1 (Homo sapiens), sequence (Q01094 whole entry, looked up): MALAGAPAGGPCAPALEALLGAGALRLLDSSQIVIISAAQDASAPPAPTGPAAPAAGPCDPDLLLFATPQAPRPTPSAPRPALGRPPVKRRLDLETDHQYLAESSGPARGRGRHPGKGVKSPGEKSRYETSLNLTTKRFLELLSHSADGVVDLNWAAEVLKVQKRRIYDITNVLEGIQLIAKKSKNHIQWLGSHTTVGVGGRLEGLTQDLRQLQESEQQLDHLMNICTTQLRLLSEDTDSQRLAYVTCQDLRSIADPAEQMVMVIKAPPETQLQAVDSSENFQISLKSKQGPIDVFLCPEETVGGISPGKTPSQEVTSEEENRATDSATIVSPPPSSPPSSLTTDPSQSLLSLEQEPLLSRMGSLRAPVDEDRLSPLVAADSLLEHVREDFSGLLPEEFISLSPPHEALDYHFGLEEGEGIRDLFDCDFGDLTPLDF
Summary of the method: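 Total RNA from 24 h-treated, reporter-transfected HepG2 cells undergoes DNase I treatment, oligo(dT) reverse transcription, PCR and 6-FAM primer extension before capillary electrophoresis.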

[8] = ATG_E_Box_CIS: Attagene CIS-FACTORIAL HepG2 Assay for human Enhancer Box (E-box) (AID 2282936); details: HepG2 E-box cis-reporter transcription, actives raise or lower the signal
Summary of the method: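 DMSO served as negative control and baseline for bidirectional fitting. Human hepatoma HepG2 cells, transiently transfected with cis-reporter constructs, were dosed 24 h; reporter mRNA read by RT-PCR and capillary electrophoresis.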

[9] = ATG_M_61_CIS: Attagene CIS-FACTORIAL HepG2 Assay for M61 Transcription Factor (Internal Marker) (AID 2282937); details: HepG2 Attagene CIS-FACTORIAL M61 internal marker reporter; actives raise or lower the signal
Summary of the method: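 Fluorescence from labelled cDNA fragments, separated by capillary electrophoresis, quantifies reporter induction. HepG2 cells bearing transiently transfected cis-promoter MRTUs were incubated with test chemical for 24 h; DMSO defined baseline for gain/loss fitting.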

[10] = ATG_EGR_CIS: Attagene CIS-FACTORIAL HepG2 Assay for human Early Growth Response 1 (EGR1) (AID 2282938); details: HepG2 Attagene CIS-FACTORIAL EGR reporter mRNA; actives raise or lower the signal
Summary of the method: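 Cell-based multiplex transcription assay: HepG2 carrying transfected cis-element reporter units, 24 h chemical treatment. Fluorescence from capillary electrophoresis of RT-PCR products gives mRNA levels; fitting is bidirectional relative to DMSO.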

[11] = ATG_Ets_CIS: Attagene CIS-FACTORIAL HepG2 Assay for human Erythroblast Transformation Specific (ETS) (AID 2282941); details: HepG2 ETS cis-reporter transcription, actives raise or lower the signal
Summary of the method: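 HepG2 cells transfected with multiple cis-regulated reporter units measuring endogenous ETS-driven transcription, 24 h after dosing. Reporter mRNA quantified by RT-PCR with capillary electrophoresis; bidirectional fit relative to DMSO.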

[12] = ATG_GATA_CIS: Attagene CIS-FACTORIAL HepG2 Assay for human GATA Binding Protein (AID 2282944); details: HepG2 GATA cis-element reporter, Attagene multiplex mRNA; actives raise or lower the signal
Summary of the method: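 Endogenous transcription factor activity was captured through cis-promoter-driven reporters in transfected HepG2 cells. After 24 h exposure, reporter transcripts were quantified by RT-PCR with fluorescent capillary electrophoresis, and responses fitted both directions against DMSO.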

[13] = ATG_GLI_CIS: Attagene CIS-FACTORIAL HepG2 Assay for human Zinc Finger Protein GLI1 (AID 2282945); details: HepG2, Attagene cis-factorial reporter mRNA, GLI element; actives raise or lower the signal
Summary of the method: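 Bidirectional curve fits relative to DMSO, using reporter mRNA levels from RT-PCR plus capillary electrophoresis. Cells were HepG2 transiently carrying cis-regulated reporter constructs, harvested 24 h after dosing.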

[14] = ATG_ISRE_CIS: Attagene CIS-FACTORIAL HepG2 Assay for human Interferon Regulatory Factor 1 (IRF1) binding to an Interferon-Stimulated Response Element (ISRE) (AID 2282948); details: HepG2 ISRE cis-reporter (Attagene), mRNA transcription readout; actives raise or lower the signal
Summary of the method: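 Transiently transfected HepG2 cells carrying cis-element reporter units, dosed 24 hours. Reporter mRNA quantified by RT-PCR, fluorescent primer extension, HpaI digestion and capillary electrophoresis. Bidirectional fitting relative to DMSO.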

[15] = ATG_M_32_CIS: Attagene CIS-FACTORIAL HepG2 Assay for M32 Transcription Factor (Internal Marker) (AID 2282949); details: HepG2 Attagene cis-factorial M32 reporter, mRNA; actives raise or lower the signal;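 note: background control marker of the multiplexed CIS panel rather than a real target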
Summary of the method: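 Internal background marker read-out: RT-PCR/capillary electrophoresis fluorescence of reporter transcripts from transiently transfected HepG2 cells after 24 h chemical exposure. Activity fitted bidirectionally relative to DMSO negative control.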

[16] = ATG_M_06_CIS: Attagene CIS-FACTORIAL HepG2 Assay for M06 Transcription Factor (Internal Marker) (AID 2282950); details: HepG2 Attagene CIS-FACTORIAL M06 internal marker reporter; actives raise or lower the signal
Summary of the method: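 Steps: transfect HepG2 with multiplexed cis-element reporter constructs; dose chemical 24 h; extract RNA with DNase treatment; reverse-transcribe, PCR-amplify, 6-FAM label, HpaI digest; separate fragments by capillary electrophoresis. Activity fitted both directions versus DMSO.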

[17] = target: Hepatocyte nuclear factor 6 (Homo sapiens) (UniProt Q9UBC0); assay: ATG_HNF6_CIS: Attagene CIS-FACTORIAL HepG2 Assay for human Hepatocyte Nuclear Factor 6 (HNF6) (AID 2282952); details: HepG2 Attagene cis-factorial HNF6 reporter transcription; actives raise or lower the signal
Hepatocyte nuclear factor 6 (Homo sapiens), sequence (Q9UBC0 whole entry, looked up, the tested form may be a part): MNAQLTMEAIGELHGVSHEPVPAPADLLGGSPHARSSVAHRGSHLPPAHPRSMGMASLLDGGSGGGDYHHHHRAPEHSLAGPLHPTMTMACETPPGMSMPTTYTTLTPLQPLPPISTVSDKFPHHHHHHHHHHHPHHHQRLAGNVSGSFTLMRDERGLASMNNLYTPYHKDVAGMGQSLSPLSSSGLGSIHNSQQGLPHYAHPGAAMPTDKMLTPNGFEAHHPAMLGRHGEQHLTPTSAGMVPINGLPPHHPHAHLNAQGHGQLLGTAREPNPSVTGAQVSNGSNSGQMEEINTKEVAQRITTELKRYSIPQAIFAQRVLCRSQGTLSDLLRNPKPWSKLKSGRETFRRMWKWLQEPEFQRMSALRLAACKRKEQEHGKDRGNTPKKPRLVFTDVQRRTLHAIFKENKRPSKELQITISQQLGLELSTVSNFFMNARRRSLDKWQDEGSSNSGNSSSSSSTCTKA
Summary of the method: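 HepG2 cells transiently transfected with cis-element-driven multiplexed reporter units measuring endogenous transcription factor activity. After 24 h exposure, reporter mRNA quantified by RT-PCR, FAM-labelled fragments and capillary electrophoresis; bidirectional fitting versus DMSO.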

[18] = ATG_MRE_CIS: Attagene CIS-FACTORIAL HepG2 Assay for human Metal Responsive Element (MRE) (AID 2282954); details: HepG2 MRE cis-reporter transcription, Attagene multiplex; actives raise or lower the signal
Summary of the method: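 After a 24 h chemical exposure, transiently transfected HepG2 cells yield RNA whose reporter sequences are amplified, FAM-labelled and sized by capillary electrophoresis. Curves are fitted bidirectionally relative to DMSO.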

[19] = ATG_PXRE_CIS: Attagene CIS-FACTORIAL HepG2 Assay for human Pregnane X Receptor Element (PXRE) (AID 2282957); details: HepG2 Attagene CIS-FACTORIAL PXRE reporter, mRNA; actives raise or lower the signal
Summary of the method: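 HepG2 cells transiently transfected with cis-element-driven multiplexed reporter units; after 24 h chemical exposure, reporter mRNA measured by RT-PCR, 6-FAM labelling, HpaI digestion and capillary electrophoresis. Bidirectional fitting relative to DMSO.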

[20] = ATG_Sox_CIS: Attagene CIS-FACTORIAL HepG2 Assay for human SRY-box transcription factor (SOX) (AID 2282960); details: HepG2 Attagene cis-factorial SOX reporter, mRNA; actives raise or lower the signal
Summary of the method: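 After 24 h of chemical treatment, transfected HepG2 reporter cells are lysed for total RNA. Transcript levels come from RT-PCR with labelled primer extension and capillary electrophoresis, analysed bidirectionally versus DMSO.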

Measured: AC50

C=C(Cl)Cl
inactive: [1] | [2] | [3] | [4] | [5] | [6] | [7] | [8] | [9] | [10] | [11] | [12] | [13] | [14] | [15] | [16] | [17] | [18] | [20]
active: [19] 50.8 µM

C[N+](C)(C)CC(=O)O
inactive: [1] | [2] | [3] | [4] | [5] | [6] | [7] | [8] | [9] | [10] | [11] | [12] | [13] | [14] | [15] | [16] | [17] | [18] | [19] | [20]

COCC(=O)N(c1c(C)cccc1C)N1CCOC1=O
inactive: [1] | [2] | [3] | [4] | [5] | [6] | [7] | [8] | [9] | [10] | [11] | [12] | [13] | [14] | [15] | [16] | [17] | [18] | [20]
active: [19] 29.9 µM

C=COCCCl
inactive: [1] | [2] | [3] | [4] | [5] | [6] | [7] | [8] | [9] | [10] | [11] | [12] | [13] | [14] | [15] | [16] | [17] | [18] | [19] | [20]

ClC1=C(Cl)[C@]2(Cl)[C@@H]3[C@@H](Cl)[C@H](Cl)C[C@@H]3[C@@]1(Cl)C2(Cl)Cl
inactive: [1] | [2] | [3] | [4] | [5] | [6] | [7] | [8] | [9] | [10] | [11] | [12] | [13] | [14] | [15] | [16] | [17] | [18] | [19] | [20]

CC(C)CCCCCCCOP(=O)(Oc1ccccc1)Oc1ccccc1
inactive: [1] | [5] | [6] | [7] | [8] | [9] | [10] | [11] | [12] | [13] | [14] | [15] | [16] | [17] | [18] | [20]
active: [2] 55.6 µM | [3] 21.6 µM | [4] 33.3 µM | [19] 0.408 µM

CCCCNP(N)(N)=S
inactive: [1] | [2] | [3] | [4] | [5] | [6] | [7] | [8] | [9] | [10] | [11] | [12] | [13] | [14] | [15] | [16] | [17] | [18] | [19] | [20]

CC1(C)CC(=O)CC(C)(C)N1[O]
inactive: [1] | [2] | [3] | [4] | [5] | [6] | [7] | [8] | [9] | [10] | [11] | [12] | [13] | [14] | [15] | [16] | [17] | [18] | [20]
active: [19] 33.2 µM
